The campaign covered roughly 340,000 compounds. About 4,500 (1.3%) were called active. Where a call stands in place of a potency, no number is given. About 5% were inconclusive and are not listed. The sample holds actives, similar compounds and a random draw of the others, so the mix is not that of the screen. Calls come from the whole dose curve; as a rule, active = well fitted inhibition curve with a large enough effect; inconclusive = small, poorly fitted or top-dose-only effect, or another doubt; inactive = no such curve, though single readings can be large or run the other way.
Target: DNA polymerase beta (Homo sapiens) (UniProt P06746)
Assay: qHTS Assay for Inhibitors of DNA Polymerase Beta
Conditions: Pol beta primer extension/strand displacement, fluorescence kinetic; series mostly up to 114 µM
Source text: The base excision repair system in human cells is a target for therapeutic modulation of the response to irradiation treatment and DNA-damaging drugs. A key enzyme in this system is the bi-functional DNA polymerase known as DNA polymerase Beta (Pol Beta). The following is a homogeneous kinetic assay to study the primer extension and strand-displacement reaction catalyzed by pol beta.
A stepwise description of the 1536-well assay is shown in next Table. Three microliters of reagents (buffer in column 3 and 4 as negative control and 10 nM Pol beta in columns 1, 2, and 5-48) was dispensed into 1,536-well black solid-bottomed plate. Compounds (23 nL) were transferred via Kalypsys pin tool equipped with 1536-pin array (10 nL slotted pins, V&P Scientific, San Diego, CA). The plates were incubated for 15 min at room temperature, and 1 uL substrate (50 nM final concentration) were added to start the reaction and immediately read at 0 min read on Viewlux reader. The plate were further incubated for 10 min at room temperature, and then read on Viewlux again. Throughout the screen, reagent bottle and all liquid lines were chilled and made light-tight to minimize reagent degradation. All screening operations were performed on a fully integrated robotic system (Kalypsys, San Diego, CA) containing one RX-130 and two RX-90 anthropomorphic robotic arms (Staubli, Duncan, SC). Library plates were screened starting from the lowest and proceeding to the highest concentration, and a double-dipping step of the highest concentration was required to access higher concentrations of compounds. Vehicle-only plates, with DMSO being pin-transferred to the entire column 5-48 compound area, were inserted uniformly at the beginning and the end of each library in order to monitor for and record any shifts in the background, which can be affected by reagent dispensers or loss in enzyme activity overtime. Screening data were corrected, normalized, and concentration-effect relationships were derived by using publicly-available curve fitting algorithms developed in-house (http://ncgc.nih.gov/pub/openhts). A four parameter Hill equation was fitted to the concentration-response data by minimizing the residual error between the modeled and observed responses.
Potency is the fitted concentration of half-maximal effect.

For `CCN1CCN(c2nc3c(c(=O)[nH]2)CCC3)CC1`, which Potency is on record?
Its Potency is “inactive”.

How did the Potency turn out when `O=C1CC(=O)N(Cc2ccccc2)C(=O)N1CCCCCCN1C(=O)CC(=O)N(Cc2ccccc2)C1=O` was run?
Its Potency is 28.2 µM (active).

Which Potency does the source give for `Cc1cc(/C=C2/C(=O)NC(=O)N(Cc3ccco3)C2=O)c(C)n1-c1ccc(C(=O)O)cc1` here?
Its Potency is 17.8 µM (active).

With `COc1cccc(N2C(=O)NC(=O)/C(=C\c3cn(C)c4ccccc34)C2=O)c1` as the compound, how does the Potency read?
The Potency was “inactive”.

`O=C1NC(=O)N(c2ccccc2)C(=O)/C1=C/c1ccc([N+](=O)[O-])s1` was tested. Which Potency did it give?
The Potency was “inactive”.

`Cc1c(C(=O)O)cccc1-n1c(C)cc(/C=C2\C(=O)NC(=O)N(c3ccc4c(c3)OCO4)C2=O)c1C` was tested. Which Potency did it give?
The Potency was 11.2 µM (active).

How did the Potency turn out when `O=C1NC(=O)N(Cc2ccco2)C(=O)/C1=C\c1cccn1CCOc1ccccc1` was run?
Its Potency is “inactive”.

With `CCOc1ccc(-c2cc(C)n3nc(C(=O)Nc4ccc(C)c(C)c4)cc3n2)cc1` as the compound, how does the Potency read?
The Potency was 8.91 µM (active).

`COc1ccc2c3c1O[C@H]1C[C@@H](O)C=C[C@@]31CCN(C)C2` was tested. Which Potency did it give?
The Potency was “inactive”.

`Cc1cc(C=C2C(=O)NC(=O)NC2=O)c(C)n1-c1ccncc1` was tested. Which Potency did it give?
Its Potency is “inactive”.

Which Potency does the source give for `O=C(OCC1O[C@@H](OC(=O)c2cc(O)c(O)c(O)c2)[C@@H](OC(=O)c2cc(O)c(O)c(O)c2)[C@@H](OC(=O)c2cc(O)c(O)c(O)c2)[C@@H]1OC(=O)c1cc(O)c(O)c(O)c1)c1cc(O)c(O)c(O)c1` (stereo not given in full) here?
Its Potency is 0.158 µM (active).

`CCOCCc1c(O)[nH]c(=S)[nH]c1=O` was tested. Which Potency did it give?
The Potency was 35.5 µM (active).

How did the Potency turn out when `CCCCN1C2CCC1CC(OC(c1ccc(F)cc1)c1ccc(F)cc1)C2` (stereo not given) was run?
Its Potency is “inactive”.

With `Cc1cc2ccccn2c1C(C[N+](=O)[O-])c1c(F)cccc1Cl` (stereo not given) as the compound, how does the Potency read?
The Potency was “inactive”.

How did the Potency turn out when `O=Cc1cn(Cc2ccc(F)cc2Cl)c2ccccc12` was run?
The Potency was “inactive”.

`CCOC(=O)c1ncn2c1[C@@H]1CCCN1C(=O)c1cc(OC)ccc1-2` was tested. Which Potency did it give?
Its Potency is “inactive”.

With `OC(Cn1c2ccccc2c2ccccc21)C[n+]1ccccc1` (stereo not given) as the compound, how does the Potency read?
The Potency was “inactive”.

For `O=C(CN1CCCC1=O)NCCc1ccccc1`, which Potency is on record?
The Potency was “inactive”.

For `CCN(CC)C(=O)c1ccc(NC(=O)c2sccc2-c2ccccc2)cc1`, which Potency is on record?
The Potency was “inactive”.

`C=CCN1CCC23c4c5ccc(O)c4O[C@H]2C(=O)CC[C@@]3(O)C1C5` (stereo not given in full) was tested. Which Potency did it give?
The Potency was “inactive”.

How did the Potency turn out when `Cc1ccc(-n2c(/C=C/c3cccc(C(F)(F)F)c3)nc3ccccc3c2=O)cc1` was run?
Its Potency is “inactive”.

Which Potency does the source give for `Cc1cccc(N2C(=O)NC(=O)/C(=C\c3cnn(-c4ccccc4)c3)C2=O)c1` here?
The Potency was 39.8 µM (active).

`Cc1ccc(-c2nn(CCC#N)cc2C(=O)O)cc1C` was tested. Which Potency did it give?
Its Potency is “inactive”.

`Cc1nnc(NC(=O)c2cccn(Cc3cccc(F)c3)c2=O)s1` was tested. Which Potency did it give?
The Potency was “inactive”.

For `Cc1cccc(Cn2cccc(C(=O)Nc3ccc4c(c3)OCCO4)c2=O)c1`, which Potency is on record?
The Potency was “inactive”.

`C[N+]12CN3CN(CN(C3)C1)C2` was tested. Which Potency did it give?
Its Potency is “inactive”.

`Cc1ccc(NC(=O)N(Cc2ccc3c(c2)OCO3)C2CCN(Cc3ccccc3)CC2)cc1F` was tested. Which Potency did it give?
The Potency was “inactive”.

For `C=CCN(CC=C)C(=O)Nc1ccc(OCC)cc1`, which Potency is on record?
The Potency was “inactive”.

For `Cc1ccccc1N1C(=O)NC(=O)/C(=C\c2cc(C)n(C)c2C)C1=O`, which Potency is on record?
The Potency was “inactive”.

How did the Potency turn out when `O=C1NC(=O)N(c2ccc(F)cc2)C(=O)/C1=C/c1ccc2c(c1)CCCN2Cc1ccccc1` was run?
Its Potency is “inactive”.

With `COc1ccc(CN2C(=O)NC(=O)/C(=C\c3ccc(OC)c(OC)c3OC)C2=O)cc1` as the compound, how does the Potency read?
The Potency was “inactive”.

For `CC(C)(C)c1ccc(CN2C(=O)CN=C(c3ccccc3)c3ccccc32)cc1`, which Potency is on record?
Its Potency is “inactive”.

For `COc1ccccc1N=Nc1c(O)[nH]c(=S)[nH]c1=O`, which Potency is on record?
Its Potency is “inactive”.

With `COc1ccc(N2C(=O)/C(=C/c3ccco3)C(=O)NC2=S)cc1` as the compound, how does the Potency read?
The Potency was 2.82 µM (active).

`COc1ccccc1N=C1SCCCN1C` was tested. Which Potency did it give?
Its Potency is “inactive”.

How did the Potency turn out when `N[C@@H](Cc1c[nH]c2ccccc12)c1nnc(SCc2c(F)cccc2Cl)o1` was run?
The Potency was “inactive”.

How did the Potency turn out when `Cc1nc2ccccc2c(=O)n1-c1ccc(Cl)cc1Cl` was run?
Its Potency is “inactive”.

With `NCCc1c[nH]c2ccc(O)cc12` as the compound, how does the Potency read?
The Potency was “inactive”.

For `COc1ccccc1N1CCN(C(CNC(=O)Oc2ccccc2)c2cccnc2)CC1` (stereo not given), which Potency is on record?
Its Potency is “inactive”.

With `CN(C)c1ccc(/C=C2\CC3C4CC=C5CC(O)CCC5(C)C4CCC3(C)C2=O)cc1` (stereo not given) as the compound, how does the Potency read?
Its Potency is “inactive”.

Reference: PubChem BioAssay AID485314 (National Center for Advancing Translational Sciences (NCATS), 2010)
